The target of assay [1] is Nucleoli Translocation, AR (gene 367) (UniProt P10275). As to the kind of experiment: UPITT_HCI_U2OS_AR_TIF2_Nucleoli_Agonist: University of Pittsburgh U2OS Androgen Receptor-Transcriptional Intermediary Factor 2 (AR-TIF2) Agonism High Content Imaging Assay for Nucleoli Translocation (AID 2283998; active = hit-call score of the fitted dose curve at least 0.9, where 1 is the maximum). In a few lines:
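RFP-AR / GFP-TIF2 cells; cpds diluted in serum-free medium; single-point screen 20 uM final (0.2% DMSO), actives confirmed in triplicate; conc-response 0.195–50 uM final (0.5% DMSO). Readout: nucleolar red fluorescence, positive direction vs DMSO.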

Assay [2] has as its target Ratio of Nucleoli Translocation and Cytoplasm, AR (gene 367) (UniProt P10275). As to the kind of experiment: UPITT_HCI_U2OS_AR_TIF2_Nucleoli_Cytoplasm_Ratio_Antagonist: University of Pittsburgh U2OS Androgen Receptor-Transcriptional Intermediary Factor 2 (AR-TIF2) Antagonism High Content Imaging Assay for Ratio of Nucleoli Translocation and Cytoplasm (AID 2283999; active = hit-call score of the fitted dose curve at least 0.9, where 1 is the maximum;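 note: antagonists lower the DHT-driven ratio of nucleolar to cytoplasmic red signal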). The gist of the method:
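Read-out is the ratio of nucleolar to cytoplasmic AR-RFP fluorescence, imaged by high-content microscopy in U2OS cells coexpressing TIF2-GFP. Single-point 20 uM screen, triplicate confirmation, then 0.195–50 uM dose response; activity referenced to DHT baseline.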

Assay [3] shares this target. As to the kind of experiment: UPITT_HCI_U2OS_AR_TIF2_Nucleoli_Cytoplasm_Ratio_Agonist: University of Pittsburgh U2OS Androgen Receptor-Transcriptional Intermediary Factor 2 (AR-TIF2) Agonism High Content Imaging Assay for Ratio of Nucleoli Translocation and Cytoplasm (AID 2284000; active = hit-call score of the fitted dose curve at least 0.9, where 1 is the maximum;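 note: hits raise the red nucleolar to cytoplasm ratio above vehicle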). In a few lines: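 Primary screen at 20 uM final (0.2% DMSO), then triplicate confirmation and dose-response from 0.195 to 50 uM final (0.5% DMSO). Cells: U2OS with AR-RFP and TIF2-GFP. Endpoint is the nucleoli/cytoplasm red-fluorescence ratio, gain-of-signal vs DMSO.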

Assay [4] is described as follows: CCTE_Harrill_HTTr_Viability_MCF7: CCTE's 6-hour Cell Viability Assessment for the High-Throughput Transcriptomics (HTTr) Platform, in MCF-7 cells cultured in DMEM + 10% fetal bovine serum, Harrill Lab (AID 2284010). The gist of the method:
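PI exclusion, high-content imaging; 8-pt dilution series, 6 h exposure; bidirectional fit vs DMSO (neg. ctrl/baseline); gain of signal = loss of membrane integrity.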

Assay [5] has as its target Nucleoli Translocation, AR (gene 367) (UniProt P10275). As to the kind of experiment: UPITT_HCI_U2OS_AR_TIF2_Nucleoli_Antagonist: University of Pittsburgh U2OS Androgen Receptor-Transcriptional Intermediary Factor 2 (AR-TIF2) Antagonism High Content Imaging Assay for Nucleoli Translocation (AID 2283997; active = hit-call score of the fitted dose curve at least 0.9, where 1 is the maximum). The gist of the method: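 An antagonist-mode imaging screen: engineered U2OS (AR-RFP, TIF2-GFP) exposed to 20 uM compound, 0.2% DMSO. Activity reflects nucleolar red fluorescence change relative to DHT baseline.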

The nature of assay [6]: CCTE_Harrill_HTTr_Apoptosis_MCF7: CCTE's 6-hour Apoptosis Assessment for the High-Throughput Transcriptomics (HTTr) Platform, in MCF-7 cells cultured in DMEM + 10% fetal bovine serum, Harrill Lab (AID 2284011). In a few lines:
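Read-out: CellEvent Caspase 3/7 Green signal by high content imaging, gain-of-signal indicating apoptosis. MCF-7 cells, DMEM + 10% FBS, eight-point dilution series, 6 h exposure. Curves fitted bidirectionally relative to DMSO negative control.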

Assay [7] can be described thus: CCTE_Harrill_HTTr_CellCount_MCF7: CCTE's Cell Proliferation Assessment for the High-Throughput Transcriptomics (HTTr) Platform, Harrill Lab (AID 2284012; active = hit-call score of the fitted dose curve at least 0.9, where 1 is the maximum;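 note: count of Hoechst-stained nuclei per well by high-content imaging in MCF-7 cells; cells exposed to compound for six hours; intended direction is loss of nuclei count meaning fewer cells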). In a few lines:
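Readout: Hoechst nuclear count by high-content imaging. MCF-7, 8-point dilution series, 6 h exposure. Bidirectional fit vs DMSO baseline.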

Assay [8] in a line: CCTE_Shafer_MEA_acute_spike_number: CCTE's Neural Acute Assay for Total Number of Spikes, Shafer Lab (AID 2284008).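 For AC50: curve fitted for decrease in spike count so AC50 reflects inhibitors.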 In a few lines:
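Rat cortical cultures, DIV 13/15, 37 C. 40 min baseline rec, cpd 0.03-40 uM, 40 min post-dose rec. Band-pass 300-5000 Hz, spike threshold 8x rms; % change in spike count per well, DMSO neg ctrl, loss-of-signal fit.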

A short description of assay [9]: CCTE_Shafer_MEA_acute_burst_number: CCTE's Neural Acute Assay for Single-Electrode Bursts, Shafer Lab (AID 2284013). The gist of the method:
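Burst totals were derived with adaptive spike detection (8x rms threshold) on filtered signals from rat cortical cultures; change relative to pre-treatment baseline after 40-min compound exposure (0.03-40 uM) was fitted in the negative direction against DMSO.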

A short description of assay [10]: CCTE_Shafer_MEA_acute_burst_duration_mean: CCTE's Neural Acute Assay for Mean Burst Duration, Shafer Lab (AID 2284014).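 Note: hits are decreases in mean burst duration relative to DMSO controls.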 In a few lines: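 Acute exposure of mature rat cortical networks (DIV 13 or 15) grown on microelectrode arrays to 0.03-40 uM compound. Mean burst duration compared with the 40-min pre-dose baseline over a 40-min post-dose recording at 37 C.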
Assay [11] can be described thus: CCTE_Shafer_MEA_acute_per_burst_spike_number_mean: CCTE's Neural Acute Assay for Average Number of Spikes Per Burst, Shafer Lab (AID 2284015).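 Note: hits are decreases in mean spikes per burst versus baseline.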 The gist of the method:
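Rat primary cortical neurons on 48-well MEAs (DIV 13 or 15) were treated with 0.03-40 uM compound at 37 C. Mean spikes per burst over 40 min were recorded before and after exposure and expressed as percent change from baseline, relative to DMSO.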

Assay [12] is described as follows: CCTE_Shafer_MEA_acute_interburst_interval_mean: CCTE's Neural Acute Assay for Mean Interburst Interval, Shafer Lab (AID 2284016).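 Note: percent change of mean interburst interval versus each well's own pre-dose baseline; curves fitted for decrease in interburst interval relative to DMSO.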 In a few lines: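 Rat primary cortical neurons on 48-well MEAs at DIV 13 or 15 were exposed acutely to 0.03-40 uM. Spikes detected at 8x rms noise, 37 C. Mean interburst interval from 40 min recordings expressed as percent change from 40 min pre-treatment baseline.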

The nature of assay [13]: CCTE_Shafer_MEA_acute_burst_percentage_mean: CCTE's Neural Acute Assay for Percentage of Spikes in a Burst, Shafer Lab (AID 2284017).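 For AC50: curve fitted for loss of signal so potency reflects decreased burst percentage.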 In a few lines:
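Primary rat cortical neurons on 48-well MEA plates, treated on DIV 13 or 15 at 0.03-40 uM. Spikes detected at 8x rms noise at 37C; percent change from 40-min baseline to 40-min post-dose recording, fitted versus DMSO.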

Assay [14] is described as follows: CCTE_Shafer_MEA_acute_burst_percentage_std: CCTE's Neural Acute Assay for Standard Deviation of Burst Percentage, Shafer Lab (AID 2284018).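 Note: fitted in the negative direction so actives lower burst percentage SD.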 The gist of the method: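 Primary rat cortical neurons on 16-electrode MEA wells were recorded 40 min at baseline (DIV 13 or 15), then 40 min after compound (0.03-40 uM), at 37 C. Well value is SD across electrodes of spikes-in-bursts/total spikes; endpoint is percent change, DMSO-referenced.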

The nature of assay [15]: CCTE_Shafer_MEA_acute_per_network_burst_spike_number_mean: CCTE's Neural Acute Assay for Average Number of Spikes in a Network Burst, Shafer Lab (AID 2284019).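 For AC50: curve fitted for loss of signal so actives reduce spikes per network burst.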 In a few lines:
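Acute exposure of rat primary cortical networks (DIV 13/15) on MEAs; adaptive spike detection at 8x rms noise, 37 C. Percent change in spikes per network burst after 40 min with compound (0.03-40 uM), negative direction vs DMSO.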

Assay [16] is described as follows: CCTE_Shafer_MEA_acute_per_network_burst_spike_number_std: CCTE's Neural Acute Assay for Standard Deviation of Number of Spikes in a Network Burst, Shafer Lab (AID 2284020).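 Note: fitted for decrease in spike-number SD versus DMSO so actives lower it.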 The gist of the method:
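Acute MEA exposure, rat cortical neurons, 0.03-40 uM. Per-well % change versus own baseline; DMSO as negative control.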

The nature of assay [17]: CCTE_Shafer_MEA_acute_per_network_burst_electrodes_number_mean: CCTE's Neural Acute Assay for Mean Number of Electrodes in a Network Burst, Shafer Lab (AID 2284021).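 Note: curves fitted for decreases only so hits reduce electrodes per burst.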 The gist of the method:
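Readout: % change in mean electrodes active per network burst, post- vs pre-treatment, each well. Spikes detected at 8x rms noise after 300-5000 Hz band-pass; rat cortical cultures, DIV 13/15, compounds 0.03-40 uM, DMSO baseline.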

Assay [18] can be described thus: CCTE_Shafer_MEA_acute_network_burst_percentage: CCTE's Neural Acute Assay for Percentage of Network Bursts, Shafer Lab (AID 2284022).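 Note: curves fitted for loss so actives lower network burst percentage.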 In a few lines: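 Rat cortical cultures, DIV 13/15; 20 min equilibration, 40 min baseline, compound 0.03-40 uM, 40 min recording, 37 C. Spikes: 300-5000 Hz band-pass, threshold 8x rms noise. Readout: % change in network-burst spike fraction; loss direction vs DMSO.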

Assay [19] in a line: CCTE_Shafer_MEA_acute_cross_correlation_area: CCTE's Neural Acute Assay for Area of Cross Correlation, Shafer Lab (AID 2284024).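 Note: area under pooled inter-electrode spike cross-correlation near zero lag as percent change from own baseline; curves fitted for loss of cross-correlation area so actives lower synchrony.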 In a few lines: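 Rat cortical cultures, DIV 13/15, MEA; spikes detected at 8x rms noise (300-5000 Hz band-pass). Compound 0.03-40 uM, ≥3 wells each. Readout: % change in pooled inter-electrode cross-correlation area vs own baseline; DMSO negative control.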

The target of assay [20] is Estrogen receptor (Homo sapiens) (UniProt P03372). As to the kind of experiment: CCTE_Deisenroth_AIME_96WELL_LUC_Active: CCTE's 96-well Estrogen Receptor Transactivation Assay with AIME metabolic competence (ERTA luciferase; metabolism positive), Deisenroth Lab (AID 2284023; active = hit-call score of the fitted dose curve at least 0.9, where 1 is the maximum). In a few lines: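 Metabolism-positive mode: induced rat hepatic S9 in alginate microspheres conditions test solutions (0.002 - 200 uM, 10 points) for 2 hours. VM7Luc4E2 ER luciferase reporter cells then exposed 24 h; positive-direction fit against 17beta-estradiol, n=4 typical.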
Estrogen receptor (Homo sapiens), sequence (P03372 whole entry, looked up): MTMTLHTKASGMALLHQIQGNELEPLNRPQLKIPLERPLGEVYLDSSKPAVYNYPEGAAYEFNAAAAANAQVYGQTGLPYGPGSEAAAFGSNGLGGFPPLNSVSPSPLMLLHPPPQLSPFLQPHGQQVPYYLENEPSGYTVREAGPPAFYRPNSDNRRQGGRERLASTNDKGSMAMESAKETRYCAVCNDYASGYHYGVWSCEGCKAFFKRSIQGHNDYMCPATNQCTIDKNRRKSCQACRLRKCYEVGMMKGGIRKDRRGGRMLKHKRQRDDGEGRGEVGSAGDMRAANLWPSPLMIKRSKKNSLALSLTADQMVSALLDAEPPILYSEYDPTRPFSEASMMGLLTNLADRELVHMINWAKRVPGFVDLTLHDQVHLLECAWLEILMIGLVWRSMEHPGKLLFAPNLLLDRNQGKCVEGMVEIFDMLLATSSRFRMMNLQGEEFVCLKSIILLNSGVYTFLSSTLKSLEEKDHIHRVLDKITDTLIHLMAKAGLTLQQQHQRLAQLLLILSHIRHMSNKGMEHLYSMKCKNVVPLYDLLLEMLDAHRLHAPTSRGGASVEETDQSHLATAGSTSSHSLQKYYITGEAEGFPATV

Each structure is given as a SMILES string. Records with an inconclusive call do not appear. Calls of active or inactive are those of the source. Rule for the calls, unless noted: active = hit-call score of the fitted dose curve at least 0.9, where 1 is the maximum; inactive = score below 0.9.

Nucleoli Translocation, AR (gene 367), sequence (P10275 whole entry, looked up): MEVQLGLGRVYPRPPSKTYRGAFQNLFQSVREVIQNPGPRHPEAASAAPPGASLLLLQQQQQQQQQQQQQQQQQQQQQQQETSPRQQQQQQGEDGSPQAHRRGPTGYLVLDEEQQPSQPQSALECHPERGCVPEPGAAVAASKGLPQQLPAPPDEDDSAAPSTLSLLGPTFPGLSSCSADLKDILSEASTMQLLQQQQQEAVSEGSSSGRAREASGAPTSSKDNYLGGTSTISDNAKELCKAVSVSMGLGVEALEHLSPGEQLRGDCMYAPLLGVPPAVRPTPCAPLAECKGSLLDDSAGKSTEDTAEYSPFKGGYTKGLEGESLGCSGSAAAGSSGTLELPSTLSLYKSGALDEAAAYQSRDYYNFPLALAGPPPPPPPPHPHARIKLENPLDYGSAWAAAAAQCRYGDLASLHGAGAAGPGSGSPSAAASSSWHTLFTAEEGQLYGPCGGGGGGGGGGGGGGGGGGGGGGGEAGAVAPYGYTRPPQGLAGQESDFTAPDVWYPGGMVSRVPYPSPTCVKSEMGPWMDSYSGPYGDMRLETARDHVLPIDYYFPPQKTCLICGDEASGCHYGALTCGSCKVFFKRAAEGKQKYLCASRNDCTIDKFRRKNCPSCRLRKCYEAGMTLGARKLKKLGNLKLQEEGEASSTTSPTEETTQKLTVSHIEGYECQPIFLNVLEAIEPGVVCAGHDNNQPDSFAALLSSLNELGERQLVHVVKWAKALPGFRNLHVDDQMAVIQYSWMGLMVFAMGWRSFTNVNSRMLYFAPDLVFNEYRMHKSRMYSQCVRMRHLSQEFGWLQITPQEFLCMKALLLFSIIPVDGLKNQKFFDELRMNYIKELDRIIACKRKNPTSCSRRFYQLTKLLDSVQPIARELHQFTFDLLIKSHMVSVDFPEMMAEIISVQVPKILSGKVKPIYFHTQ
Ratio of Nucleoli Translocation and Cytoplasm, AR (gene 367), sequence (P10275 whole entry, looked up): as above

Take `CCCCCCCCCCCCCC(=O)OC(C)C`: the molecule was called inactive in assay [1], in assay [2], in [3] and in [4].
Take `COc1cc(O)c(C(=O)c2ccccc2)cc1S(=O)(=O)O`: the molecule was called inactive in assay [5], in [4], in assay [6] and in assay [7].
A word on the AC50: it is the concentration at which the activity in the assay is half-maximal. On to `c1ccc2c(c1)[nH]c1ccccc12`, for which the AC50 in assay [5] was 8380 nM (active). Moreover, the call in [1], in assay [2], in assay [3] and in assay [6] was inactive.
As for `CC/C=C\CCOC(=O)c1ccccc1O`, the call in [8], in assay [4], in assay [6], in assay [9], in assay [10] and in [11] was inactive. Moreover, the outcome in assay [13], in assay [14], in assay [16], in assay [17], in assay [18] and in assay [19] was inactive. For the same molecule, the AC50 is 15000 nM (active) in assay [12] and 3 nM (active) in assay [15].
As to `CC1(C)CC(O)CC(C)(C)N1[O]`, the outcome in assay [8], in assay [6], in assay [7], in [9], in assay [10] and in assay [11] was inactive. Also, the molecule was called inactive in assay [12], in [13], in assay [14], in assay [15], in [16] and in assay [17]. Also, the molecule was classed as inactive in [19]. Moreover, in [18], the AC50 is 20.4 nM (active).
Take `Nc1nc(N)nc(-c2ccccc2)n1`: the molecule was called inactive in assay [8], in assay [9], in [10], in assay [11], in [12] and in assay [13]. The molecule was classed as inactive in assay [14], in assay [15], in [16], in [17], in assay [18] and in [19].
Turning to `CC(=O)OC1CCCCC1C(C)(C)C` (configuration not stated), the result in assay [3], in assay [4], in assay [6] and in assay [7] was inactive.
Consider `c1ccc(Nc2cccc3ccccc23)cc1`, for which the AC50 is 1080 nM (active) in [8]; 1250 nM (active) in [9]; 15000 nM (active) in [10]; 5600 nM (active) in assay [11]; 11700 nM (active) in assay [12]; 4860 nM (active) in [13]. The AC50 is 1860 nM (active) in [16], 27800 nM (active) in assay [18], 17700 nM (active) in [20] and 465 nM (active) in [19]. Further, the call in assay [14], in [15] and in assay [17] was inactive.
For `Nc1cccc(N)n1`, the AC50 in assay [8] is 5.05 nM (active); in [9], 3 nM (active); in assay [11] it was 15.4 nM (active); in [13], 3 nM (active); in assay [14], 3 nM (active); in [15] it was 45.6 nM (active). Further, the results for the AC50 in assay [16] and in assay [18] were 11.7 nM (active) and 3.18 nM (active), respectively. Further, the molecule was called inactive in [10], in assay [12], in assay [17] and in assay [19].

For the origin of these results see PubChem BioAssay (EPA / NIEHS).
